BAZ2B block – BAZ2B (human) inhibition | AlphaScreen BAZ2B-H3K14Ac peptide displacement | Potency, µM (highest dose often 114 µM), without a hit: top-dose activity change, negative = inhibition, most hits filed as inhibitors | actives 4.4% (n = 360,000); further: potency means the concentration at half of the fitted maximal effect; on the % scale 0 is the no-effect control and ±100 the full control effect; nearly all actives have a fitted effect of over 60% in size
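AlphaScreen displacement: compounds (up to 110uM) incubated 30 min at room temperature with a preformed 50 nM BAZ2B/50 nM biotinylated H3K14Ac peptide complex in PBS pH 7.4 with Tween-20. Donor and acceptor beads at 10 ug/mL final added, 20 min light-protected before reading.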
JMJD2A Tudor inh – inhibitors of human JMJD2A Tudor domain. AlphaScreen JMJD2A-Tudor / H3K4me3 peptide binding. Potency, µM (doses to about 114 µM), without a hit: at the highest dose activity change, negative = inhibition, hits mostly inhibitors. actives 4.4% (n = 390,000). AID 504339; further: potency means the concentration at half of the fitted maximal effect; on the % scale 0 is the no-effect control and ±100 the full control effect; nearly all actives have a fitted effect of over 50% in size
Target sequence (O75164 whole entry, looked up, the tested form may be a part): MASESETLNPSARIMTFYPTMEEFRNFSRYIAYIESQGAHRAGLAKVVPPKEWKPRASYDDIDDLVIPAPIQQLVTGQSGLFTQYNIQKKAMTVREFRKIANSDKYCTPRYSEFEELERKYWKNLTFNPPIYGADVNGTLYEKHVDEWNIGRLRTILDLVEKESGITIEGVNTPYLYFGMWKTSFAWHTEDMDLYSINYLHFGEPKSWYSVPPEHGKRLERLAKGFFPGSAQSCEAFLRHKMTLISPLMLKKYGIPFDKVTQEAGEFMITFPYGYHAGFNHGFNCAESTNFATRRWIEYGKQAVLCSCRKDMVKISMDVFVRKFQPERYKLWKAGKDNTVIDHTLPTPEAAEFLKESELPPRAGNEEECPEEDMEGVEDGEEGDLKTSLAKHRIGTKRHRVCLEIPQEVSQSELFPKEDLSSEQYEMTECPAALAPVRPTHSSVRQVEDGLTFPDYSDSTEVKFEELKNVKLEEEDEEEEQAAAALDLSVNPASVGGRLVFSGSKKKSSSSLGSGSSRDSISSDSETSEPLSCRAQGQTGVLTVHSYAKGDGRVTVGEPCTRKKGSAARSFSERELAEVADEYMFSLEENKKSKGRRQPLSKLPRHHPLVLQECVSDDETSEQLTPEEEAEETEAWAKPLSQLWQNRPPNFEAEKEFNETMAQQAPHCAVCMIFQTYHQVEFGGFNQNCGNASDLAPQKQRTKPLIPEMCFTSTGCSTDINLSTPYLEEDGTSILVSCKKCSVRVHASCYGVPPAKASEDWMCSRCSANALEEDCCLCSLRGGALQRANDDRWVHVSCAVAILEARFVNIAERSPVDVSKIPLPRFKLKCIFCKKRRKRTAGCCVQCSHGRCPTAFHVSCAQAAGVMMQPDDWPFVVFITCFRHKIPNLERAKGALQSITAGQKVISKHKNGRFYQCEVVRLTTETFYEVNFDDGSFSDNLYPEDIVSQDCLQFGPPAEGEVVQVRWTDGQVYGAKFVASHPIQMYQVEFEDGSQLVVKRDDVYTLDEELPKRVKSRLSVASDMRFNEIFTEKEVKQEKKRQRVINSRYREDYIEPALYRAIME
G9a block – G9a (human) methyltransferase inhibition; G9a H3K9 monomethylation, AlphaScreen, 2 h; Potency, µM (highest dose often 102 µM), without a hit: at the highest dose activity, negative = inhibition, usual class: inhibitors; actives 8.8% (n = 350,000); AID 504332; further: potency means the concentration at half of the fitted maximal effect; on the % scale 0 is the no-effect control and ±100 the full control effect; nearly all actives have a fitted effect of over 75% in size
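Chemiluminescent proximity detection of H3K9 monomethylation, read after 10 min bead incubation in the dark. Reaction: 20 nM G9a, 500 nM biotin-H3K9 peptide, 20 uM SAM cofactor, 2 h, room temperature, following 15 min enzyme-compound preincubation.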
CtBP-E1A blk – CtBP/E1A binding inhibition; AlphaScreen GST-E1A/His-CtBP binding, 1536-well; active compounds read low; activity change, % (no concentration beside the values); actives 0.49% (n = 340,000); AID 651724; in the data active means activity change below about -65%; inconclusive means mostly about -30% to -63%; further: on the % scale 0 is the no-effect control and ±100 the full control effect
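AlphaScreen with 125 nM GST-E1A and 125 nM His-CtBP (5X stocks) in Tris pH 8.0, 300 mM NaCl, BSA, Tween 20, TCEP. Compounds preincubated 2 h at 37 deg C, then glutathione donor/nickel acceptor beads added for 1 h at 37 deg C in dark.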
HP1b chromo inh – inhibitors of HP1-beta chromodomain binding to methylated histone tails; AlphaScreen HP1-beta / biotin-H3K9me3 peptide binding; Potency, µM (top dose mostly 114 µM), for inactives: at the highest dose activity change, negative = inhibition, actives largely listed as inhibitors; actives 0.56% (n = 390,000); further: potency means the concentration at half of the fitted maximal effect; nearly all actives have a fitted effect of over 70% in size
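AlphaScreen: HP1-beta (50 nM) preformed 30 min with biotin-H3(1-18)K9me3 peptide (50 nM) in PBS pH 7.4, 0.01% Tween-20. Compound added for 30 min at RT, then streptavidin donor/nickel chelate acceptor beads (10 ug/mL) for 30 min.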
Six1-Eya2 blk – inhibitors of human Six1/Eya2 interaction | Q15475+O00167 | AlphaScreen GST-Six1/His-Eya2 binding, biochemical; active compounds read low | activity change, % (test concentration not listed) | actives 0.56% (n = 360,000); in the data active means activity change below about -65%; inconclusive means mostly about -30% to -63%; further: on the % scale 0 is the no-effect control and ±100 the full control effect
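Homogeneous AlphaScreen proximity assay pairing GST-Six1 with His-tagged Eya2 (added as 5X mix: 250 nM and 500 nM) in 50 mM Tris pH 8.0, 300 mM NaCl, 1 mM TCEP. Glutathione donor and nickel acceptor beads; 1 h, 37 °C, dark.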
The depositor's hits bear a star; ? = inconclusive; nt = no result given; [ ] = another dose, or the depositor's remark. Compounds with a hit are over-represented: about 10% of the library has one in this group of screens. Unless noted, the call rests on the fitted dose curve; in most records, active means well fitted inhibition curve with a large enough effect; inconclusive means small, poorly fitted or top-dose-only effect; inactive means no such curve, though single readings can be large or run the other way.

SMILES | BAZ2B block | JMJD2A Tudor inh | G9a block | CtBP-E1A blk | HP1b chromo inh | Six1-Eya2 blk
CCCC(=O)N1CCCC1(C)C(=O)Nc1ccc(-n2cccc2)cc1 (configuration not stated) | nt | nt | nt | -2 | nt | -4
Cc1ccc(NC(=S)NNC(=S)Nc2ccc(C)cc2)cc1 | nt | -29% | nt | 1 | -12% | -3
COC(=O)Cc1n[nH]c(=S)[nH]c1=O | -34% | 79µM* | 0%[59 µM] | -19 | 0% | -11
O=C1Nc2ccccc2N=C(c2ccccc2)C1Br (configuration not stated) | ? | ? | nt | 1 | -21% | 23
COc1cc(OC)c(OC)cc1CN1CCN(C(=O)CC(C)C)CC1 | ? | 1.6µM* | 18µM* | 3 | ? | 4
CCOc1cc(/C=N/N2CCN(Cc3ccccc3)CC2)ccc1O | ? | ? | ? | -3 | -16% | -8
O=C1C2CCCN2C(=O)N1CCCN1CCN(c2cccc(Cl)c2)CC1 (configuration not stated) | 1% | -13% | 15%[59 µM] | -2 | 32% | -3
O=C(O)c1cccc(Sc2cc(Cl)ccc2C(=O)O)c1 | 56µM* | 89µM* | -4%[0.501 µM] | -8 | 23% | 0
COc1ccc(-c2cc(C(=O)N3CCN(c4ccccc4O)CC3)c3ccccc3n2)cc1 | -38% | -33% | ? | nt | 14% | -2
CC1(C(=O)Nc2ccc3c(c2)OCCO3)CN(S(C)(=O)=O)CC(=O)N1Cc1ccco1 (configuration not stated) | nt | nt | nt | -11 | nt | 5
O=C(Nc1ccc(Cl)cc1Cl)c1cc(S(=O)(=O)NCc2ccc3c(c2)OCO3)ccc1F | 1% | -19% | 6%[59 µM] | nt | 22% | nt
COC(=O)CNC(=O)COC(=O)c1ccc(Cl)nc1 | -2% | 2% | -39% | 4 | 45% | -5
Cc1nc(C)c(C(=O)Nc2nc3c(C)cccc3s2)o1 | 35µM* | 35µM* | 14µM* | -4 | ? | -15
O=C1Nc2ccccc2/C1=N\N=C\c1ccc(O)c(O)c1 | 40µM* | ? | nt | -3 | 32µM* | -10
O=C(CSc1nc2c(c(=O)n1-c1ccccc1)SCC2)N1CCOCC1 | 13% | -20% | 21% | 3 | 34% | 1
CC(OC(=O)/C=C/c1ccc2ccccc2n1)C(=O)NCc1ccccc1 (configuration not stated) | -5% | -15% | -34% | -3 | 28% | 0
N#CCSc1nnc(-c2ccc(S(=O)(=O)N3CCOCC3)cc2)n1CC1CCCO1 (configuration not stated) | 4% | 89µM* | -31% | -9 | 18% | 1
Cc1ccc(C)c(SCC(=O)NNC(=O)c2ccccc2)c1 | -15% | 7% | 45µM* | -6 | 45% | -3
O=C(O)CCN1C(=O)/C(=C2\C(=O)N(Cc3ccccc3Cl)c3ccccc32)SC1=S | 7.9µM* | nt | ? | nt | nt | nt
CCOc1cccc2sc(N(CCCN(C)C)C(=O)c3ccc(S(=O)(=O)N(CC)Cc4ccccc4)cc3)nc12 | ? | 32µM* | 40µM* | ? | -9% | -30
CN1CCN(C(c2ccc(Cl)cc2Cl)c2sc3nc(-c4ccco4)nn3c2O)CC1 (configuration not stated) | -35% | -21% | -34%[59 µM] | nt | -8% | nt
O=C(c1cnccn1)N1CCc2ccccc21 | ? | 79µM* | 13%[59 µM] | 0 | -1% | -1
COc1ccccc1CN1CC2(CCN(C(=O)c3cc(C(F)(F)F)cc(C(F)(F)F)c3)CC2)C1 | nt | nt | -1%[12.7 µM] | nt | nt | nt
C=C(C)C(=O)N1CC2(CC(c3cccc(NC(=O)/C=C\C=C/C)c3)=NO2)C[C@H]1C(N)=O (some centres not stated) | -17% | 11µM* | ? | 2 | -22% | -19
Cc1cc(O)c2c(C)c(CC(=O)NCc3ccccc3Cl)c(=O)oc2c1 | -9% | -8% | 0%[59 µM] | nt | 41% | nt
SMILES | BAZ2B block | JMJD2A Tudor inh | G9a block | CtBP-E1A blk | HP1b chromo inh | Six1-Eya2 blk
C[n+]1ccc(/C=C/c2ccc(Br)cc2)cc1 | 56µM* | -3% | ? | 2 | 14% | -1
CCc1ccccc1OCC(=O)Nc1ccc(N2CCCC2)cc1C | ? | ? | 3.2µM* | -11 | 7% | 10
Cc1ccc2c(c1)N(CC(=O)NCCCN1CCCCC1)C(=O)CO2 | -6% | -2% | 16% | 5 | 15% | -1
Cc1ccc2nc3n(c(=O)c2c1)-c1cc2ccccc2cc1C(=O)NC3CC(C)C (configuration not stated) | nt | nt | nt | 4 | nt | 7
CCCN1CNc2c(c(=O)[nH]c(=S)n2CCc2ccc(Cl)cc2Cl)C1 | nt | -12% | nt | nt | 13% | nt
CC(C)c1ccc(OCc2ccc(C(=O)O)o2)cc1 | 79µM* | -23% | ? | 2 | -7% | -8
CCOc1ccc(-n2c(=O)c3c4c(sc3n(Cc3cccc(Cl)c3)c2=O)CCCC4)cc1 | -10% | 0% | -2%[59 µM] | nt | 26% | nt
CCc1nnc(NC(=O)Cc2c[nH]c3ccccc23)s1 | -20% | -8% | 45µM* | 4 | 19% | -8
Cc1nc(NC(=O)C2CCCC2)sc1Cc1ccc2c(c1)OCO2 | 50µM* | ? | ? | 5 | 13% | -8
COP(=O)(OC)OC(C(=O)c1ccccc1)c1ccccc1 (configuration not stated) | nt | nt | nt | 3 | nt | 0
C/C(=N\Nc1ccc([N+](=O)[O-])cc1)c1ccc(N2CCOCC2)cc1 | -3% | 4% | nt | -1 | 6% | -5
COc1ccc(-c2nc(=S)c3c(n2Cc2cccnc2)CC(C)(C)OC3)cc1 | -17% | -18% | -5% | 4 | 7% | -2
COc1cccc(C2C3=C(Nc4[nH]n(-c5ccccc5)c(=O)c42)c2ccccc2C3=O)c1 (configuration not stated) | ? | nt | 10µM* | nt | nt | nt
CCOc1ccc(Nc2nc(N)nc(CN(C)C3CCCCC3)n2)cc1 | 28µM* | 20µM* | 11% | -15 | 32% | ?
COc1ccc(S(=O)(=O)N(CC(=O)N2CCN(c3ccccc3)CC2)c2ccccc2)cc1 | -29% | -20% | 7% | 5 | 16% | -1
CCOC(=O)c1c(C)c(C(=O)NCCOC)c(C)n1CC | 6% | -11% | 11%[59 µM] | -1 | -8% | -2
O=C(COC(=O)c1cc(S(=O)(=O)N2CCCCC2)ccc1N1CCOCC1)c1ccccc1Cl | nt | nt | nt | 2 | nt | 0
FC(F)(F)c1nc(SCc2ccccc2)n[nH]1 | nt | -1% | nt | 0 | 43% | 3
Cc1nc2nc(C)n(CCN3CCOCC3)c(=O)c2c(-c2cccc([N+](=O)[O-])c2)c1C(=O)CCCCCCCCCCN1CCC(c2ccccc2)(c2ccccc2)CC1 | nt | 25µM* | nt | ? | 40µM* | ?
CCSC1=C(C#N)C(c2ccc(C)o2)CC(=O)N1 (configuration not stated) | -11% | -21% | 12%[12.7 µM] | 0 | 20% | 1
COc1ccc(-c2csc(Nc3ccc(S(=O)(=O)Nc4cc(OC)nc(OC)n4)cc3)n2)cc1 | 45µM* | ? | -12%[59 µM] | -21 | ? | -17
